According to PubChem BioAssay (NCI):
Compounds without any hit were thinned out: in the full panel of roughly 83,000, 20% have a hit.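 For each line, cells grew in 96-well plates with the test compound present at a single concentration for 48 hours.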 A number with no mark means an inactive call. Activity calls are given as the source filed them. How the source made its calls: active means growth percent below 10; inactive means the rest.

The compounds below were run on UO-31 renal (assay: NCI-60 one-dose screen, 48 h (100 = growth as untreated, 0 = no growth, -100 = all killed)). Conditions: 10 µM.

Compound	growth
Cc1ccc(/C=C/C(=O)c2ccc(NC(=O)CSc3nnc(-c4c[nH]c5ccccc45)n3-c3ccccc3)cc2)cc1	55.3%
CCCn1c(O)c(N=Nc2nc(-c3cc4ccccc4oc3=O)cs2)c2cc(Br)ccc21	85.1%
COc1ccc2[nH]c(=O)c(CSc3nccc(-c4ccc(Cl)cc4)n3)cc2c1	7.11% (active)
COc1cc(/C=C/C(=O)c2cc(OC)c(OC)c(OC)c2)ccc1Oc1nc(Nc2ccc(F)cc2)nc(N(C)C)n1	-100% (active)
c1ccc(C(=C(c2ccc(OCCN3CCCCC3)cc2)c2ccc(OCCN3CCCCC3)cc2)C2CCCC2)cc1	89.5%
Cc1ccc(/C=C(\C#N)n2nnc3c(F)cccc32)cc1	15.2%
O=C1Nc2ccc(F)cc2/C1=C/c1cccc(OCc2ccccn2)c1	34%
Cc1ccc(-c2cc(C(=O)N=Nc3c(O)[nH]c4ccc(Br)cc34)c3ccccc3n2)cc1	52.2%
Cc1cc(C)nc(NS(=O)(=O)c2ccc(N/C(N)=N/c3nccc(-c4ccccc4)n3)cc2)n1	34.7%
COc1ccc(NC(=O)Nc2ccc(OCC(=O)N=Nc3c(O)[nH]c4ccc([N+](=O)[O-])cc34)cc2)cc1	94.3%
COc1ccc(-c2nc(Nc3ccccc3S(N)(=O)=O)c3ccccc3n2)cc1	29.2%
CCCCCc1ccc(S(=O)(=O)N(C(C)=O)c2cc(-c3csc(N(C)C(C)=O)n3)ccc2N2CCN(C)CC2)cc1	41.8%
NS(=O)(=O)c1ccc(N=Nc2c(O)n(CC(=O)Nc3ccccc3Br)c3ccccc23)cc1	14.4%
CN(C)c1nc(NCCNS(=O)(=O)c2ccc(C(=O)/C=C/c3ccccc3)cc2)nc(Nc2ccc(F)cc2)n1	18.2%
CC1=C2C(=C[C@@](C)(COCOCCCl)[C@@H]2O)C(=O)[C@](C)(O)C12CC2	-44.1% (active)
COC[C@@H](CC(C)C)N=C1NC(=O)/C(=C/c2ccc3ncoc3c2)N1	-8.68% (active)
CC1=C2C(=C[C@@](C)(CO)[C@@H]2O)/C(=N\N)[C@](C)(O)C12CC2	-29.2% (active)
CN1CCc2c(sc3ncnc(N/N=C/c4ccc5ccccc5c4)c23)C1	60.5%
Cc1cccc(-c2nc(Nc3ccccc3C(=O)O)c3ccccc3n2)c1	31%

Compound	growth
COc1ccc2[nH]c(O)c(N=NC(=O)COc3ccc(NC(=O)Nc4ccc(Cl)cc4)cc3)c2c1	90.3%
CN1CCN(Cc2ccc(NC(=O)c3cncc(C#Cc4cnc5ccc(N[C@H]6CCOC6)nn45)c3)cc2C(F)(F)F)CC1	-95.6% (active)
N#Cc1c(Cl)nc(SCc2ccc(F)cc2)nc1-c1ccc(F)cc1	87.1%
CONC[C@]1(C)C=C2C(=O)[C@](C)(O)C3(CC3)C(C)=C2[C@H]1O	-24.8% (active)
CCCCOc1ccc(Nc2nc3ccccc3nc2Nc2ccc(OCCCC)cc2)cc1	85.3%
C=C1CCC2C3(C)COC(c4cccc(F)c4)OC3CCC2(C)C1CC(O)C1=CCOC1=O (configuration not stated)	57.1%
COc1ccc(/C=N/N=C(\C)c2ccc3c(c2)Nc2ccccc2S3)cc1O	47%
O=S(=O)(Nc1ncccn1)c1ccc(-n2c(-c3ccc(Br)cc3)nc(-c3ccccc3)c2-c2ccccc2)cc1	20.1%
C[C@H]1[C@H](C)CC[C@]2(COC(=O)CCC(=O)NCC#CCN3CCNCC3)CC[C@]3(C)C(=CC[C@@H]4[C@@]5(C)CCCNC(C)(C)[C@@H]5CC[C@]43C)[C@H]12	42.9%
CN1CCN(Cc2ccc(C(=O)Nc3cccc(Nc4ccc5c(O)cccc5n4)c3)cc2C(F)(F)F)CC1	-20.2% (active)
CC(=O)Nc1ccc(-c2cn(-c3cccc(C(=O)Nc4cccc(OC(F)(F)F)c4)c3)nn2)cn1	131%
CCOC(=O)C1=C(N)N(c2ccccc2)C2=C(C(=O)CC(C)(C)C2)C1c1ccccc1OC (configuration not stated)	74.4%
O=c1[nH]c2ccccc2cc1CSc1ccc(Nc2nccc(-c3ccc(C(F)(F)F)cc3)n2)cc1	5.37% (active)
COC(=O)C[C@](O)(CCCC(C)(C)O)C(=O)O[C@H]1C(OC)=C[C@@]23CCC(=O)N2CCc2cc4c(cc2[C@@H]13)OCO4	65%
COc1ccc2[nH]c(O)c(N=NC(=O)c3cc(-c4ccc(C)cc4)nc4ccccc34)c2c1	69.9%
COc1ccc(CN2[C@H](C(=O)NCc3ccc(C(=O)NO)cc3)Cc3c([nH]c4ccccc34)[C@H]2C2CC2)cc1	66.4%
COc1ccc(C2N(c3ccc(Br)cc3)N=C(C(C)=O)N2[C@H]2[C@H](OC(C)=O)O[C@H](COC(C)=O)[C@@H](OC(C)=O)[C@@H]2OC(C)=O)cc1 (some centres not stated)	44.5%
CN(CCF)c1ccc(/C=C/C(=O)c2ccc(N)cc2O)cc1	53.2%
